Screening results from PubChem.
Pf growth 48h: P. falciparum growth inhibition at 48 hours (one generation). hit rate 5.9% among 310,000. P. falciparum luciferase growth in erythrocytes, 48 h. Potency, µM (highest dose often 28.7 µM), without a hit: top-dose activity change, negative = inhibition, usual class: inhibitors; further: potency means the concentration at half of the fitted maximal effect; on the % scale 0 is the no-effect control and ±100 the full control effect
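A one-generation exposure of luciferase-tagged malaria parasites in RPMI 1640/Albumax erythrocyte culture, 37 C and 5% CO2. Inhibition is inferred from decreased luminescence after adding detection reagent.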
SARS PLP yeast: blocks SARS-CoV papain-like protease in a yeast assay; S. cerevisiae expressing SARS-CoV PLpro, growth rescue; Potency, µM (doses to about 32.9 µM), for inactives: at the top dose activity, positive = growth rescue, hits mostly activators; hit rate 0.19% among 330,000; calls by dose curve; further: potency means the concentration at half of the fitted maximal effect; 0% is about no effect; nearly all actives have a fitted effect of over 55% in size
CHX counter: counter-screen hit for Shiga toxin inhibitors, cycloheximide; cell reporter, cycloheximide protein synthesis inhibition counterscreen; max response, %; hit rate 12% among 300,000; AID 2314; in the data active means max response mostly above about 13%, no sharp cut-off; inactive means mostly below about 14%; further: read at 38.3 µM for the half of the compounds with a filed dose; 0% is about no effect
Pf growth 96h: P. falciparum growth inhibition at 96 hour, primary screen for plastid delayed-death inhibitors; hit rate 6.9% among 320,000; AID 504834; P. falciparum luciferase reporter growth, 96 h; Potency, µM (highest dose often 28.7 µM), for inactives: at the highest dose activity change, negative = inhibition, most hits filed as inhibitors; further: potency means the concentration at half of the fitted maximal effect; on the % scale 0 is the no-effect control and ±100 the full control effect
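Cell-based qHTS: luciferase-tagged P. falciparum in erythrocytes (2% hematocrit, 0.05% parasitemia final) incubated with compounds for 96 hours, 37 C, 5% CO2; luciferase detection reagent then added and luminescence measured.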
NS1 function inh: blocks influenza NS1 protein function. AID 2326. Potency, µM (doses to about 46.1 µM), inactives show at the highest dose activity, positive = more growth. hit rate 0.4% among 270,000; calls by dose curve; further: potency means the concentration at half of the fitted maximal effect; actives are rising curves; nearly all actives have a fitted effect of over 50% in size
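S. cerevisiae expressing influenza A NS1, grown in glucose, washed, then diluted 1:100 into pH 6.0 -URA galactose medium with 23 nl compound. Growth recovery read as OD600; NS1-free strain serves as control.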
Shiga inhibitor: Shiga toxin inhibition; Vero cells, Shiga toxin protein synthesis inhibition reporter; inhibition, % at 38.7 µM; hit rate 9.2% among 290,000; AID 2315; in the data active means inhibition mostly above about 28%, no sharp cut-off; inactive means mostly below about 43%; further: 0% is about no effect
* marks the source's active call; other numbers are inactive results; u = inconclusive; x = no result shown. Rows were chosen to be rich in hits. Some 21% of all compounds tested hit in one or more screens of this group. Unless noted, the call rests on the fitted dose curve; in most records, active means well fitted inhibition curve with a large enough effect; inconclusive means small, poorly fitted or top-dose-only effect, or another doubt; inactive means no such curve, though single readings can be large or run the other way.

SMILES	Pf growth 48h	SARS PLP yeast	CHX counter	Pf growth 96h	NS1 function inh	Shiga inhibitor
COc1ccc(C(=O)NC(C)c2nnc(SCc3ccc(Cl)c(Cl)c3)n2C)cc1 (stereo not drawn)	u	-5%	-3	12µM*	5%	2
CC(=O)Nc1ccc(NC(=O)c2ccc(-c3ccccc3Cl)o2)cc1	42%	7%	x	-20%	x	x
O=C(O)Cn1cc(C(=O)c2cccs2)c2ccccc21	5%	-9%	-3	-25%	3%	17
CC(OC(=O)C1CCCC1)C(=O)Nc1ccc(C(N)=O)cc1 (stereo not drawn)	18%	2%	x	11%	x	x
O=C(C1CC1)N1CCc2cc(S(=O)(=O)N3CCOCC3)ccc21	10%	4%	-3	21%	0%	-14
C#CCOCCOCCOCCNc1nc(N2CCN(C(=O)Cn3cc(CCCN=C(N)N)nn3)CC2)nc(N2CCN(C(=O)Cn3cc(CCCN=C(N)N)nn3)CC2)n1	u	12%	-2	0.033µM*	12%	-15
O=C(CCc1ccccc1)NC(=S)Nc1ccccc1Br	12%	-1%	13	23%	3%	52*
C[C@@H]1C(=O)O[C@@H]1[C@@H](C)CO[Si](c1ccccc1)(c1ccccc1)C(C)(C)C	x	x	1	x	x	2
COc1ccc(C(=O)NC(=O)COC(=O)C2COc3ccccc3O2)cc1 (stereo not drawn)	-7%	5%	-3	x	0%	-17
CCOC(=O)c1c(C)[nH]c(C)c1C(=O)CN1C(=O)NC2(CCC(C)CC2)C1=O (stereo not drawn)	u	4%	-2	x	-1%	-2
N#C/C(=C\c1cccnc1)C(=O)NC1CCCCC1	10µM*	-46%	1	u	-29%	-5
Nc1nc(N2C(=O)C3CC=CCC3C2=O)nn1-c1ccccc1 (stereo not drawn)	u	5%	-2	2.9µM*	-13%	-2
Cc1ccc2nc(N/C(=N/S(=O)(=O)c3ccc(F)cc3F)c3ccccc3)sc2c1	66%	2%	31*	94%	x	66*
CCCCn1c(N)c(N(Cc2ccccc2OC)C(=O)C(C)Oc2ccc(Cl)cc2)c(=O)[nH]c1=O (stereo not drawn)	u	12%	0	u	20%	13
CCOc1ccc(N2CC(C(=O)Nc3cccnc3)CC2=O)cc1 (stereo not drawn)	-21%	1%	-2	12µM*	7%	-10
COC(=O)C1=C(c2ccc(Cl)c(C(F)(F)F)c2)C[C@@H]2CC[C@H]1N2C(=O)NCC1CC1	12µM*	2%	x	6.6µM*	x	x
O=C(COC(=O)c1ccc(Cl)nc1)Nc1ccc(N2CCCCC2)cc1	x	-28%	x	x	x	x
Cc1ccccc1NC(=S)NNC(=O)c1ccoc1C	121%	0%	35	160%	1%	48*
N=c1oc2c3c4c(cc2cc1C(=O)Nc1ccccc1)CCCN4CCC3	x	-6%	23*	13µM*	u	28
O=C(O)c1ccccc1-c1cn2cc(Cl)ccc2n1	138%	-7%	1	229%	x	11
O=C(CCc1ccccc1)NC(=S)Nc1cccc(C(=O)O)c1	144%	5%	58*	0%	u	103*
Cc1nc(C)c(C(=O)N2CCCC(C(=O)c3ccc(Cl)cc3C)C2)s1 (stereo not drawn)	-19%	-5%	-3	13µM*	-11%	-8
CCC(C)C1O[C@]2(C=CC1C)CC1CC(C/C=C(\C)[C@H](OC3CC(OC)C(O[C@H]4CC(OC)[C@@H](O)C(C)O4)C(C)O3)[C@@H](C)/C=C/C=C3\COC4C(O)C(C)=C[C@H](C(=O)O1)[C@@]34O)O2 (stereo partly drawn)	15µM*	x	x	13µM*	x	x
O=S(=O)(c1cc(Cl)c(Cl)cc1Cl)N1CCN2CCCC2C1 (stereo not drawn)	-6%	3%	-6	-22%	16%	-11
c1cncc(-c2noc(C34CC5CC(CC(C5)C3)C4)n2)c1	u	0%	22*	1%	-32%	36*
SMILES	Pf growth 48h	SARS PLP yeast	CHX counter	Pf growth 96h	NS1 function inh	Shiga inhibitor
COc1ccc(-c2cc(=O)c3cc(O)ccc3o2)cc1	193%	-1%	53*	314%	1%	62*
O=c1[nH]c(C(Cl)(Cl)Cl)nc2ccc3ccccc3c12	u	-4%	-2	-28%	-50%	-10
O=C1NC2(CCCCC2)C(=O)N1c1ccc(Cl)cc1	15%	-3%	-2	4.7µM*	-8%	19
CC(=O)c1ccccc1NC(=O)Cn1c(=O)cnc2ccccc21	u	-4%	-2	u	u	-6
Cc1ccc2c(Cn3ccnc3)cc(=O)oc2c1C	-10%	1%	15	12%	0%	44
O=C(NCCCN1CCCC1=O)c1c(O)nc2ccccn2c1=O	14%	-1%	-1	0%	1%	-4
Cc1ccc(C)c(NC(=O)COc2cccc3c2CCN(Cc2ccccc2)C3=O)c1	-16%	-3%	-3	u	-2%	-1
COc1cccc(N2CCN(c3ccc4nnc(CCC(=O)Nc5cccc(C(C)=O)c5)n4n3)CC2)c1	16%	0%	2	-11%	1%	-2
Cc1ccc(C(C(=O)NC2CCCCC2)N(Cc2cccnc2)C(=O)C2COc3ccccc3O2)o1 (stereo not drawn)	5.2µM*	7%	13	-3%	-36%	9
CCn1c2ccccc2c2nc3cc(OC)c(OC)cc3nc21	30%	-30%	2	3.3µM*	-16%	-16
COc1cc(OC)c(OC)cc1CNCCc1cccc(F)c1	x	0%	-4	23%	0%	11
Cc1sc(NC(=O)c2ccco2)nc1-c1ccccc1	28%	-27%	44*	157%	-40%	103*
COc1ccc(NC(=S)NC(=O)/C=C/c2ccco2)c(OC)c1	-40%	-1%	-2	u	8%	x
Cc1cc(Cn2ccnc2)c(C)c([N+](=O)[O-])c1Cn1ccnc1	10µM*	0%	-2	u	3%	-3
CCOc1ccc(-n2c(Cc3cc(=O)[nH]c(=O)[nH]3)nnc2SCc2cccnc2)cc1	x	5%	-1	13µM*	2%	12
CC(C)c1nc2sc3c(=O)n(N)cnc3c2c2c1COC(C)(C)C2	11%	-8%	5	-26%	-1%	-12
Nc1ccc2oc3ccc(N)cc3c(=O)c2c1	x	6%	38*	139%	-3%	39
CC(C)(C)c1ccc(C(=O)OCCN2CCCCC2)cc1	27%	-3%	22*	5.9µM*	0%	55*
CCCc1nc2ccccc2c(=O)n1/N=C/c1ccc(O)cc1O	0%	14%	6	u	-38%	-10
Cc1cc(-c2ccccc2)cc(C)[n+]1Cc1ccccc1	0.74µM*	1%	x	0.37µM*	x	x
CC(=O)c1c(C)[nH]c(C(=O)Nc2cccnc2)c1C	-29%	-3%	2	x	6%	-24
COc1ccc(CN2C(=O)c3ccccc3C2=O)cc1	u	2%	-2	0%	-16%	-1
